# This excerpt belongs to a sample that is enriched for hits.
# Tb PYK inh: qHTS of Trypanosoma Brucei Inhibitors | pyruvate kinase (Trypanosoma brucei), Q57TT1 | TbPYK enzyme, Kinase-Glo Plus ATP luminescence, 45 min | Potency, µM (series often up to 76.8 µM), without a hit: top-dose activity, negative = inhibition, usual class: inhibitors | 410,000 tested, 0.12% active | AID 624173, 2012; also: potency is read from the fitted curve at half-maximal effect; % is scaled to controls: 0 for no effect and ±100 for the full control effect; nearly all actives have a fitted effect of over 50% in size
#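 Readout: single end-point luminescence (Kinase-Glo Plus, 10 min). Reaction conditions were TbPYK/substrate plus 130 uM ADP, 45 min at RT, pH 7.2 TEA buffer. No-enzyme wells served as controls, and data were normalized before concentration-response fitting.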
# Cycloheximide cs: Cycloheximide Counterscreen for Small Molecule Inhibitors of Shiga Toxin | cell reporter, cycloheximide protein synthesis inhibition counterscreen | max response, % | 300,000 tested, 12% active | AID 2314, 2010; in the data active = max response mostly above about 13%, no sharp cut-off; inactive = mostly below about 14%; also: read at 38.3 µM for the half of the compounds with a filed dose; 0% is about no effect
# LmPK inhibitor: qHTS Assay for Inhibitors of Leishmania Mexicana Pyruvate Kinase (LmPK) | purified LmPK, Kinase-Glo ATP luminescence, 1 h | Q27686 | 290,000 tested, 0.37% active | Potency, µM (series often up to 57.5 µM), for the others: at the top dose activity change, negative = inhibition, most hits filed as inhibitors; also: potency is read from the fitted curve at half-maximal effect; % is scaled to controls: 0 for no effect and ±100 for the full control effect
#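 In 50 mM imidazole pH 7.2 with 7 mM MgCl2, LmPK (0.1 nM) turned over PEP (0.5 mM) and ADP (0.1 mM) for 1 h at room temperature. Luciferase read-out of ATP.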
# RE007 growth inh: qHTS Assay for Inhibitors of the HIV-1 protein Vpr | S. pombe RE007 Vpr strain, BacTiter-Glo ATP luminescence, 24 h | Potency, µM (top dose mostly 92.2 µM), inactives show top-dose activity change, negative = less growth, actives largely listed as inhibitors | 360,000 tested, 0.21% active | AID 651644, 2012; active = well fitted falling curve with a large enough effect; inconclusive = small, poorly fitted or top-dose-only effect; inactive = no such curve, though single readings can be large or run the other way; also: potency is read from the fitted curve at half-maximal effect; % is scaled to controls: 0 for no effect and ±100 for the full control effect; nearly all actives have a fitted effect of over 50% in size
#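 Fission yeast strain RE007, carrying one chromosomally integrated HIV-1 vpr copy, was seeded at OD 0.01 in PMG+AL medium with 23 nL pinned compound. After 24 h at 30 °C and 99% humidity, viability was read by BacTiter-Glo luminescence.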
# FBPA Giardia inh: qHTS Assay for Inhibitors of Fructose-1,6-bisphosphate Aldolase from Giardia Lamblia; purified Giardia FBPA; 290,000 tested, 0.71% active; Potency, µM (series often up to 59.6 µM), without a hit: at the highest dose activity, negative = inhibition, actives largely listed as inhibitors; A8B2U2; also: potency is read from the fitted curve at half-maximal effect; % is scaled to controls: 0 for no effect and ±100 for the full control effect; nearly all actives have a fitted effect of over 55% in size
# Target sequence (A8B2U2 whole entry, looked up): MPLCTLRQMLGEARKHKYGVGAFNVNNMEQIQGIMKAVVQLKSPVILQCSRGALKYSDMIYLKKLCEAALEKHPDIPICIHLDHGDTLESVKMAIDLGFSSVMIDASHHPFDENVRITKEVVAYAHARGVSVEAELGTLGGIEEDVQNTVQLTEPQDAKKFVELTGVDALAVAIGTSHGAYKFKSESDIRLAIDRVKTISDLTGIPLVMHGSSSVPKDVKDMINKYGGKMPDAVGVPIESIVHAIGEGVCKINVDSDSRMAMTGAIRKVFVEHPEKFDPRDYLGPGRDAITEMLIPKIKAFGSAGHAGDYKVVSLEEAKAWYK
#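 40 nM FBPA preincubated 10 min at RT with compound (up to 57.5 uM final), then substrate plus GAPDH/TPI/NAD/arsenate coupling and diaphorase/resazurin added. Fluorescence read after 20 min at RT, 525/598 nm.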
# Shiga toxin inh: A qHTS for Small Molecule Inhibitors of Shiga Toxin; Vero cells, Shiga toxin protein synthesis inhibition reporter; inhibition, % at 38.7 µM; 290,000 tested, 9.2% active; in the data active = inhibition mostly above about 28%, no sharp cut-off; inactive = mostly below about 43%; also: 0% is about no effect
# An asterisk follows results filed as active; ? = inconclusive; · = not tested or not shown; [ ] = dose if it differs, or a comment. Unless noted, calls follow the shape of the dose curve; as a rule, active = well fitted curve in the direction sought with a large enough effect; inconclusive = small, poorly fitted or top-dose-only effect, or another doubt; inactive = no such curve, though single readings can be large; an effect the other way counts as inactive or inconclusive.
SMILES,Tb PYK inh,Cycloheximide cs,LmPK inhibitor,RE007 growth inh,FBPA Giardia inh,Shiga toxin inh
Cc1cc(C(=O)CSc2nnnn2-c2ccc(O)cc2)c(C)n1C,7%,25*,0%,1%,5%,66*
COc1cccc(NC(=O)c2cccc(Cl)c2)c1,-5%,·,·,?,·,·
Cc1ccc(-c2nc(CCNC(=O)c3ccco3)cs2)cc1,7%,·,·,17%,·,·
COc1cccc(CN2CCN(Cc3ccco3)CC2)c1,-7%,11,-4%,-13%,?,16
CC1Sc2ccc(C(=O)O)cc2NC1=O (stereo unspecified),3%,7,1%,9%,0%,30
O=C(COC(=O)c1ccc2ncsc2c1)NC(=O)c1ccccc1,-18%,10,0%,-8%,-2%,-14
Cc1cc(C(=O)COC(=O)c2ccc3c(c2)NC(=O)CS3)c(C)n1CC1CCCO1 (stereo unspecified),1%,38*,1%,·,0%,56*
Cc1cc(C)nc(Nc2n[nH]c(-c3ccc(N)cc3)n2)n1,-13%,36*,-1%,1%,-9%,72*
Cc1ccc(-c2cc(C(=O)N3CCc4ccccc4C3)[nH]n2)cc1C,-11%,-2,-4%,7%,9%,-6
Cc1[nH]c2ccc(O)cc2c1CCN,-4%,·,·,8%[18.4 µM],3.5µM*,·
O=C(CCSc1ccccn1)c1ccccc1,-9%,19,-22%,25µM*,-27%,22
CN(C)C(=O)c1ccc2c(c1)N(CC(=O)NCc1ccc(F)cc1)C(=O)C1CCCCN21 (stereo unspecified),7%,·,·,·,·,·
CCOC(=O)Cn1cnc2c(sc3nc(C)cc(C)c32)c1=O,-2%,20*,1%,0%,1%,17
O=C(Nc1scc(-c2ccccc2)c1C(=O)O)c1ccc(F)cc1,-1%,24*,-8%,4%,-22%,20*
CC1(C(=O)Nc2ccc(Cl)c(Cl)c2)CCN1Cc1ccccc1OC(F)F (stereo unspecified),5%,·,·,10%,·,·
Cc1ccc(/C=C/C(=O)NCc2ccccn2)o1,?,-2,1%,1%,-10%,11
CCCCCc1ccc(C2=NNC(=O)CC2)cc1,1%,14*,5%,24%,6%,·
COc1ccc(S(=O)(=O)N2CCC(C(=O)NCC3CCCO3)CC2)cc1 (stereo unspecified),-14%,8,0%,-5%,1%,51*
Cc1cc(-c2csc(NC(=O)c3cc4ccccc4o3)n2)c(C)n1C,-11%,32*,-6%,-1%,-4%,40*
CC(C)COC(=O)NCCCOC(=O)Nc1ccccc1,-1%,37*,-5%,-4%,3%,16
C/C(=N\NC(=O)c1cc(O)cc(O)c1)c1ccc(NC(=O)Cc2ccccc2)cc1,-2%,22*,23%,12%,·,70*
CCCc1nc2ccc(C(=O)OC)cn2c1Cc1ccc(C)cc1,2%,·,·,-30%,·,·
O=C(Nc1cccc(F)c1)C1CCN(c2nc3ccccc3[nH]2)CC1,0%[15.4 µM],·,·,·,·,·
CCOc1c(OC)ccc2c3c(c(=O)oc12)CCCC3,2%,1,0%,-9%,9%,-1
CC(=O)c1cccc(NC(=O)CSc2ccc(-c3ccco3)nn2)c1,?,3,-2%,-11%,·,15
SMILES,Tb PYK inh,Cycloheximide cs,LmPK inhibitor,RE007 growth inh,FBPA Giardia inh,Shiga toxin inh
Cc1cc2c(cc1S(=O)(=O)CCC(=O)N1CCN(c3ccccc3)CC1)OCC(=O)N2,4%,·,·,·,·,·
CCN(CCN1CCCC1)C(=O)c1cc(COc2ccccc2SC)on1,-7%,11,2%,-10%,·,-5
CCOc1cccc(C(=O)Nc2ccc3ccccc3c2)c1,1%,21*,-4%,-1%,3%,37
CCCCC(=O)Oc1c(S(=O)(=O)c2ccccc2)c(C)nn1C(C)(C)C,5%,8,1%,2%,5%,-6
CCCC1CC(C)(c2csc(Nc3ccc(OCC)cc3)n2)OC1=O (stereo unspecified),-7%,20*,1%,1%,1%,60*
Cc1c(/C=N/Nc2ccc(F)cc2)c(O)n(C)c(=O)c1C#N,-1%,2,17%,-6%,?,-6
Cc1cccc(NC(=O)CSc2cn(CC(=O)N3CCCC3)c3ccccc23)c1C,-10%,·,·,·,·,·
CC(=O)NC1=C(N(C)C2CCS(=O)(=O)C2)C(=O)c2ccccc2C1=O (stereo unspecified),-10%,17,-2%,-16%,0.13µM*,35
Cc1cc(Oc2ccccc2)nc(-c2ccccc2)n1,2%,27*,-2%,-6%,·,20
CCCc1cc(C(=O)NC(C)C2CCCO2)cs1 (stereo unspecified),-6%,40*,-2%,1%,·,71*
Cc1cc2ncc(-c3cccc(Cl)c3)cn2n1,1%,48*,3%,-4%,3%,75*
O=C(CSc1nc2ncccc2[nH]1)c1cccc([N+](=O)[O-])c1,-9%,19*,8%,4%,-30%,15
C=CCN(c1ccccc1)S(=O)(=O)c1cccc(C(=O)N(CC)CC(=O)Nc2c(F)cccc2F)c1,-4%,1,2%,5%,·,8
Cc1c(Cc2ccccc2)c(=O)oc2cc(OCC(=O)N3CCC(C(N)=O)CC3)ccc12,14%,-2,1%,-13%,0%,10
CCOc1ccc(-c2c(=O)n(OCc3nc4ccccc4[nH]3)c3ccccc3[n+]2[O-])cc1,0%,19,-22%,-4%,-13%,32*
Cc1ccc(CNC(=O)c2ccccc2N)cc1,2%,1,-1%,-3%,-5%,10
O=C(Cc1ccccc1)N/N=C/c1cccs1,-5%,-4,-1%,-7%,-5%,14
CC(C)N(Cc1cc2ccccc2[nH]c1=O)C(=O)c1cccnc1,4%,2,1%,-4%,0%,-13
Cc1ccc2oc(Nc3nc(C)cc(C)n3)nc2c1,-3%,11*,-3%,-14%,-19%,31
CC(C)(C)c1ccc(C(=O)NCCC(=O)N2CCCC2)cc1,-3%,40*,-2%,-25%,1%,96*
CN(c1ccc(C(=O)Nc2nccs2)cc1)S(=O)(=O)c1ccccc1,-1%,38*,8%,2%,-4%,57*
Cc1cccc(C(=O)NNC(=O)c2cccc(C)c2)c1,-6%,8,0%,3%,4%,3
COc1ccccc1NC(=O)C(C)Sc1nnc2ccc3ccccc3n12 (stereo unspecified),-11%,·,·,·,·,·
C=CCNC(=O)O/N=C/c1csc([N+](=O)[O-])c1,-4%,12,5%,-6%,-2%,32*
